Screening data deposited in PubChem by ICCB-Longwood Screening Facility, Harvard Medical School.
MbtI inh: MbtI salicylate synthase inhibition | 100,000 compounds, 0.89% hits | P9WFX0 | AID 493033 | inhibition, % (test concentration not listed) | purified MbtI enzyme, fluorescence intensity read-out; in the data active = inhibition mostly above about 56%, no sharp cut-off; inactive = mostly below about 77%
Target sequence (P9WFX0 whole entry, looked up): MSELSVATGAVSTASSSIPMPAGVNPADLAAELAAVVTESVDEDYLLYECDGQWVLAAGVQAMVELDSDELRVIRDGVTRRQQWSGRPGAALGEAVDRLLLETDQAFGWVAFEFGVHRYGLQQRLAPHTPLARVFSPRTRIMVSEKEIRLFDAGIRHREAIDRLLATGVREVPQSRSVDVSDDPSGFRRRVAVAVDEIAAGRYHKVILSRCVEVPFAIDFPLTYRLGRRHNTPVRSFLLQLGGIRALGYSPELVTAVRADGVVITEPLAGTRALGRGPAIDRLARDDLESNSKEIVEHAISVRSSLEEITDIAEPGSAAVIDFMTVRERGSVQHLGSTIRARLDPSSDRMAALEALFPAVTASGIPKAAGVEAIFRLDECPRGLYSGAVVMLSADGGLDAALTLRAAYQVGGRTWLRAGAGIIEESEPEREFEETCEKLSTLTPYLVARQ
Mtb MenB inh: inhibitors of Mycobacterium tuberculosis MenB enzyme | P9WNP5 | MenB enzyme assay, absorbance read-out | inhibition, % (test concentration not listed) | 100,000 compounds, 0.43% hits; in the data active = inhibition above about 21%, passing the limit was not always enough
Polio RdRp inh: poliovirus RNA polymerase inhibition; 150,000 compounds, 0.66% hits; % elongation, % (compound at 16.7 µg/mL); poliovirus polymerase elongation, fluorescence polarization; active compounds read low; P03300; in the data active = % elongation below about 90%
Numbers stand for hits; 0 = inactive; - = not tested or not shown; ! = not confirmed by another sample. Shown are actives, neighbours in structure and some others; about 1.4% of the full set was active somewhere.

SMILES	MbtI inh	Mtb MenB inh	Polio RdRp inh
COc1cc(OC)cc(N2C(=O)Cc3c2nc2c4c(nc(N5CCCC5)c(C#N)c34)N=C(C)N2)c1	0	0	0
CCn1c2ccccc2c2nc(C)sc21	-	0	0
COc1ccc(NC(=O)Nc2cn(CC(C)C)c(=O)c3ccccc23)c(OC)c1	-	-	0
Cc1cc(/C=C2/SC(=O)N(c3ccccc3)C2=O)c(C)n1-c1cccnc1	0	0	0
C=CCn1c(C(NC(=O)c2ccc(Cl)cc2Cl)C(C)C)n[nH]c1=S (configuration not stated)	0	0	0
Cc1cc(C(=O)OCC(=O)c2ccc3[nH]c(=O)[nH]c3c2)c2ccccc2n1	0	0	90
O=C1C(c2c(O)[nH]c3ccccc23)=Nc2ccccc21	0	0	0
CCN(CC)CCCNC(=O)CCC(=O)NNc1nc2ccccc2c2nc(C)nn12	-	-	0
c1coc(-c2nnc(-c3ccco3)nn2)c1	0	0	43.0
CC(C)c1cccc(C(C)C)c1NC(=O)/C=C/c1ccco1	0	-	0
N/C(=N\C(=S)Nc1ccccc1)N1CCOCC1	0	0	0
CC1(C)N=C(c2ccccc2)C(=S)N1C(=O)c1ccccc1	57	0	0
O=C(CSc1nnc(-c2ccoc2)c(-c2ccoc2)n1)c1ccc(N2CCCC2=O)cc1	0	0	0
CCOc1cc(CNCC(c2ccc(OC)cc2)N2CCCCC2)ccc1OC(C)C(=O)N(C)C (configuration not stated)	0	49	0
Clc1nc(Cl)nc(Nc2ccccc2)n1	-	0	87.0
CCOC(=O)N1CCN(Cn2c(=S)sc3ccccc32)CC1	89.2	0	0
Cc1ccccc1CN1C(=O)C(O)(CC(=O)/C=C\c2ccccc2)c2ccccc21 (configuration not stated)	0	0	0
O=C1CCCC(O)=C1N=Nc1ccc(C(=O)O)cc1	0	0	76.0
Cn1ncc2c(c(SCc3ccc(Cl)cc3Cl)nn2C)c1=O	0	0	0
Clc1ccc(-c2cn3c4ccccc4nc3n2CCCNC2CCCCC2)cc1	0	0	0
CCc1ccc(NC(=O)C(C)n2nnc3sc(-c4ccccc4)cc3c2=O)cc1 (configuration not stated)	-	-	79
CCN1C(=O)C(=Cc2ccc(-c3ccccc3F)o2)C(=O)N(CC)C1=S	0	0	0
CCOCCCNC(=O)NC(C)c1c(-n2cccc2)sc2c1CCN(CC)C2 (configuration not stated)	-	-	0
Cc1nc(-c2c[nH]c3ccccc23)c(C)s1	-	0	73
O=C(CCCn1sc2ccccc2c1=O)Nc1ccccc1F	0	0	0
SMILES	MbtI inh	Mtb MenB inh	Polio RdRp inh
CC1CCC[S+](c2cc(O)ccc2O)C1 (configuration not stated)	101	0	0
Cn1nnnc1Sc1nc(-c2ccccc2)nc2ccccc12	0	0	0
CC1Cc2ccccc2N1C(=O)c1ccc(Cl)cc1 (configuration not stated)	0	0	0
Cc1cccn2c(=O)c3cc(C(=O)NC(C)c4ccccc4)sc3nc12 (configuration not stated)	0	0	0
CCSc1ccc2nnc(-c3ccc(OC)cc3)n2n1	0	0	0
C=CCN1C(=O)/C(=C/c2cn(C(C)CC)c3ccccc23)C(=O)NC1=S (configuration not stated)	0	0	0
O=C1C=CC(=O)C(C2=C3C(=O)N(Cc4ccccc4)CC(=O)N3CCC2)=C1	100.2	0	0
COc1ccc(C=C2C(=O)NC(=S)NC2=O)cc1	97	0	0
O=C(CSc1n[nH]c(=O)n1Cc1ccccc1)c1ccc(S(=O)(=O)N2CCCC2)cc1	0	0	0
Cc1ccc(-c2csc3nnc(SCC(N)=O)n23)cc1	0	37.2	0
CN(C)Cc1c(O)ccc2c(=O)c(Oc3ccccc3)coc12	0	-	0
CC1CCN(Cc2ccc(NC(=O)Nc3cn(C)c(=O)c4ccccc34)cc2)CC1	0	0	0
COC(=O)/C(C#N)=C/N(C)C	0	0	0
COc1ccc(-c2csc(=Nc3cc(C(=O)O)ccc3C)o2)cc1	-	0	86
COc1ccc(Cl)cc1NC(=O)c1sc(=S)n(C)c1N	88	0	72
Cc1cccc(CSCCNC(=O)CN(c2ccccc2)S(=O)(=O)N(C)C)c1	-	-	0
O=c1[nH][nH]c(=S)n1C1CC1	71.2	37.9!	0
COCc1cc(C)nc(SCC(=O)N2CCOCC2)c1C#N	0	0	0
COc1cc2c(cc1O)C(C)NCC2 (configuration not stated)	0	0	0
CC(C)(C)c1noc2nc(-c3cccs3)cc(C(F)(F)F)c12	0	0	0
O=C(Nc1scc(-c2cccs2)c1C(=O)O)c1cccs1	-	0	0
C/C(=N\NC(N)=S)c1ccc(O)cc1	0	0	0
S=c1[nH]c2ccccc2n1CCc1ccccc1	80.5	0	67.0
CCOC(=O)c1cc(-c2ccc(C)cc2)n(CC(=O)NCC2COc3ccccc3O2)c1C (configuration not stated)	0	0	0
N#Cc1ccc(S(=O)(=O)N2CCNC(=O)C2CC(=O)Nc2cc(Cl)ccc2Cl)cc1 (configuration not stated)	0	0	0
SMILES	MbtI inh	Mtb MenB inh	Polio RdRp inh
O=C(Nc1ccccc1)C(=S)N1CCOCC1	-	0	82.0
O=c1c(Cl)c(Cl)cnn1Cc1ccccc1	0	0	0
CSC(SC)=C(C#N)S(C)(=O)=O	68	0	0
O=C1NC(=O)N(C2CCCCC2)C(=O)/C1=C/c1ccc(Br)cc1	0	0	0
O=S(=O)(NCCc1nnc2ccc(SCc3ccccc3Cl)nn12)c1ccccc1	-	-	0
O=C1c2ccccc2C(=O)N1c1cccnc1	0	-	-
CCc1ccc2c(c1)c1nnc(SCC(=O)c3ccc(OC)cc3)nc1n2C	0	0	0
S=C(NCC1CCCO1)N/N=C/c1cccnc1 (configuration not stated)	0	0	0
COc1ccc(-c2noc(N3CC(C)CC(C)C3)n2)cc1OC (configuration not stated)	0	0	0
COC(=O)C(C)n1nnc2sc(-c3ccccc3)cc2c1=O (configuration not stated)	-	-	0
CN(C)S(=O)(=O)c1cc(C(=O)NCC2CCCO2)c(Cl)cc1Cl (configuration not stated)	-	0	0
CCN(CC)S(=O)(=O)c1ccccc1	0	0	0
CCSc1nc2c(c(=O)[nH]c(=O)n2C)n1CC	98	0	0
Cc1ccc(SCCC(=O)N/N=C/c2c(CO)cnc(C)c2O)cc1	0	0	0
CC1CCCCC1NC(=O)/C=C/c1ccc2c(c1)OCO2 (configuration not stated)	0	-	0
COc1ccc(NC(=O)CSc2nc(-c3cc(OC)c(OC)c(OC)c3)[nH]c2-c2ccc(F)cc2)cc1	-	-	0
CC(C)(Oc1ccc(Cl)cc1)C(=O)Nc1cccc(-c2nn3cnnc3s2)c1	0	0	0
Nc1cnn(C2CCCCC2)c(=O)c1Cl	0	0	0
O=c1[nH]c(Cn2c(-c3cncs3)nc3ccccc32)nc2ccccc12	0	0	0
Cc1ccc(Nc2c(-c3ccc(O)cc3)nc3cccc(C)n23)cc1	-	-	0
CN(C)C(=O)C(OC(=O)Cc1n[nH]c(=O)c2ccccc12)c1ccccc1 (configuration not stated)	0	0	0
